Active and inactive are the calls of the source. The rule behind the calls is not given here.

Drawing on PubChem BioAssay, this text covers inhibition for 40 compounds.

This experiment deals with Pantothenate synthetase (Mycobacterium tuberculosis (strain ATCC 25618 / H37Rv)) (UniProt P9WIL5). Description: Coupled enzyme confirmation of inhibitors against recombinant Mtb PanC (AID 375).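 Note: 0% = full reaction with vehicle and 100% = no enzyme background.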 As to conditions: coupled enzyme assay; at 10 µM, stronger effect = higher value.
Sequence of Pantothenate synthetase (Mycobacterium tuberculosis (strain ATCC 25618 / H37Rv)) (P9WIL5 whole entry, looked up): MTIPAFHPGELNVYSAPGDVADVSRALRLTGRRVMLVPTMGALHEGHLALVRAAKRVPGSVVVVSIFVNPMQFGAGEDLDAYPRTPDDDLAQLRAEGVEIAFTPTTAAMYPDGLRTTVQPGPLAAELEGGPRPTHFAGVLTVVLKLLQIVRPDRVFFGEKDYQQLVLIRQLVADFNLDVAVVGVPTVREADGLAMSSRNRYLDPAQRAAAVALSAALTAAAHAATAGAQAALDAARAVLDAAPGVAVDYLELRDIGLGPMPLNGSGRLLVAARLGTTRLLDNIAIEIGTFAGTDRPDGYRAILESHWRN
In the case of `c1ccc(CC2CCN(C(c3cccs3)c3nnnn3C3CCCC3)CC2)cc1` (stereo not given), the inhibition is 3% (inactive).
Next, `CCN(CC)c1ccc2c(C)c(-c3ccc(N)cc3)c(=O)oc2c1`: 10% (inactive); `CC(=O)OCC(=O)[C@@]12OC3(CCCC3)O[C@@H]1C[C@H]1[C@@H]3CCC4=CC(=O)C=C[C@]4(C)[C@@]3(F)[C@@H](O)C[C@@]12C`: 1% (inactive).
For `O=C(CSc1nnc(-c2ccccc2)o1)N1CCN(c2ccccc2)CC1`, the inhibition is 0% (inactive).
The figure for `CCCOC(=O)C1C2C=CC3(CN(c4cccc(Cl)c4)C(=O)C13)O2` (stereo not given) is 0% (inactive); for `CC(Oc1ccc(Cl)cc1Cl)C(=O)Nc1ncccn1` (stereo not given) it is 0% (inactive); for `CN1CCN2c3ccccc3Cc3ccccc3C2C1` (stereo not given) it is 0% (inactive).
Take `Cc1ccc(C)c(C(=O)CC2(O)C(=O)Nc3ccccc32)c1` (stereo not given): the inhibition is 5% (inactive).
With `O=C(CCC(=O)OCC(=O)c1ccccc1)NC1CCCCC1`, the inhibition is 2% (inactive).
Take `CCOC(=O)N1CCN(S(=O)(=O)c2ccc(OCC)c(C)c2)CC1`: the inhibition was 0% (inactive).
The figure for `COc1ccc(CNC(=O)C(c2ccco2)N(Cc2cccs2)C(=O)Cc2cccs2)cc1` (stereo not given) is 0% (inactive).
`Nc1nonc1-n1nnc(C(=O)c2ccccc2)c1-c1ccccc1`: the inhibition is 0% (inactive).
Regarding `Nc1nc(-c2ccccc2Br)cs1`, the inhibition is 3% (inactive).
Next, `CCOC(=O)Nc1nnc(-c2ccccc2OC)s1`: 0% (inactive).
Next, `COc1ccc(C2=Nn3c(nnc3-c3ccccc3)SC2)cc1OC`: 0% (inactive).
With `O=C(NC1CCCC1)c1cc(-c2cccs2)on1`, the inhibition was 6% (inactive).
Turning to `O=C(NCc1ccco1)c1cnc2n(c1=O)CCS2`, the inhibition is 0% (inactive).
Next, `Cc1ccc2c(c1)CCCN2C(=O)c1ccc2c(c1)OCO2`: 0% (inactive).
The figure for `COC(=O)CS(=O)(=O)c1nnc([C@H](Cc2ccccc2)NC(=O)OC(C)(C)C)o1` is 1% (inactive).
Take `CCOc1cccc(OCCOCCN2CCCC2)c1`: the inhibition is 8% (inactive).
The figure for `Cc1noc(/C=C/N(C)C)c1S(=O)(=O)N1CCCC(C(=O)NC2CCCCC2)C1` (stereo not given) is 8% (inactive); for `COc1cccc(Oc2ccc(N)cn2)c1` it is 0% (inactive).
The figure for `Cc1cc(C)c2c(=O)n(CC(=O)NCCCN3CCOCC3)sc2n1` is 1% (inactive).
The figure for `CCc1nnc(NC(=O)CSc2nnc(-c3ccc(OC)cc3)n2C)s1` is 0% (inactive).
As to `COc1ccc(C2c3c(-c4ccccc4O)n[nH]c3C(=O)N2CCc2ccc(OC)c(OC)c2)cc1` (stereo not given), the inhibition is 0% (inactive).
For the compound `C=CCn1c(SCC(=O)Nc2cccc(OC)c2)nnc1-c1cccnc1`, the inhibition is 0% (inactive).
Next, `Cc1ccc(N2C(=O)c3ccccc3C2O)nc1` (stereo not given): 1% (inactive); `CCOC(=O)c1cccc(NC(=O)c2ccco2)c1`: 0% (inactive).
Take `COc1cc(C)nc(NS(=O)(=O)c2ccc(C)cc2)n1`: the inhibition was 5% (inactive).
For the compound `CC(C(=O)N1CCCCC1)n1ncn2cccc2c1=O` (stereo not given), the inhibition is 0% (inactive).
Next, `Cc1occc1-c1nc(-c2ccncc2)no1`: 3% (inactive).
For `CCOC(=O)c1cccc(NC(=O)CSc2nnc(-c3cccnc3)n2C)c1`, the inhibition was 7% (inactive).
`Cc1c(C(=O)OC2CCCCC2)[nH]c2c1C(=O)CC(C)(C)C2`: the inhibition was 0% (inactive).
Next, `CNC(=O)CN(c1ccc(C(C)C)cc1)S(C)(=O)=O`: 0% (inactive).
For `CC1CC(=O)C2=C(C1)OC(N)=C(C#N)C2c1coc2ccccc2c1=O` (stereo not given), the inhibition is 6% (inactive).
In the case of `O=C(Nc1cnn(Cc2ccc(F)cc2)c1)c1cnccn1`, the inhibition was 2% (inactive).
On to `Clc1ccccc1OCc1nn2c(-c3ccncc3)nnc2s1`, for which the inhibition was 0% (inactive).
Next, `Cc1cc(C)n(CC(=O)n2c3c(c4ccccc42)CCCC3)n1`: 2% (inactive); `CC(=O)NCCOc1cccc(OCCNC(C)=O)c1`: 2% (inactive); `Cc1nc(N2CCC(C)CC2)c2c(C)c(C(=O)O)sc2n1`: 0% (inactive).
